# Rows were chosen to be rich in hits. Some 2.2% of all compounds tested hit in one or more screens of this group.
# MOR-DOR ag – OPRM1-OPRD1 heterodimerization agonism. P35372+P41143. activation, % at 9.3 µM. hit rate 0.3% among 340,000. AID 504326. cells, luminescence; in the data active = activation above about 18%;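 note: 0% = vehicle-treated cells and 100% = reference agonist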
# HTR5A ag ctr – counter-screen for OPRM1-OPRD1 agonists: human HTR5A agonism | HTR5A agonist assay, luminescence, cell-based | activation, % at 9.3 µM | hit rate 0.61% among 340,000 | AID 504692; in the data active = activation mostly above about 9.5%, no sharp cut-off; inactive = mostly below about 7.6%;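 note: 0% = cells with vehicle only and 100% = reference agonist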
# OPRM1-OPRD1 inv – inverse agonists of human mu-delta opioid receptor heterodimerization; cell-based MOR-DOR heterodimer luminescence, inverse agonism; P35372+P41143; hit rate 0.21% among 340,000; inhibition, % at 9.3 µM; in the data active = inhibition above about 22%, passing the limit was not always enough;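 note: 0% = cells with DMSO and 100% = wells without cells with DMSO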
# m5-HT2A agonist – activates the mouse 5-HT2A serotonin receptor | P35363 | CHO-K1 mHTR2A beta-arrestin complementation, luminescence; percent of 30 µM serotonin response | activation, % at 7.6 µM | hit rate 0.66% among 360,000 | AID 624169;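 active = activation above a run cutoff, the mean activation of all tested compounds plus 3 SD, cut at about 14% in these data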;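 note: 0% = plate median of compound wells and 100% = 30 µM serotonin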
# HTR5A inv ctr – HTR5A inverse agonism, opioid heterodimer counter-screen. P47898. hit rate 0.083% among 340,000. HTR5A cell line, luminescence. AID 504634. inhibition, % at 9.3 µM; in the data active = inhibition mostly above about 23%, no sharp cut-off; inactive = mostly below about 18%;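 note: 0% = cells with DMSO and 100% = no-cell wells with DMSO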
# HGIII-sPLA2 inh – Blocks human group III sPLA2 activity; hit rate 0.56% among 370,000; QFRET BODIPY PC-A2 liposome hydrolysis, fluorescence; inhibition, % at 12.2 µM;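 active = inhibition above mean plus 3 SD of compounds lying within the high and low control bounds, cut at about 19% in these data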;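 note: 0% = median of test compound wells and 100% = no enzyme DMSO wells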
# Target sequence (Q9NZ20 whole entry, looked up): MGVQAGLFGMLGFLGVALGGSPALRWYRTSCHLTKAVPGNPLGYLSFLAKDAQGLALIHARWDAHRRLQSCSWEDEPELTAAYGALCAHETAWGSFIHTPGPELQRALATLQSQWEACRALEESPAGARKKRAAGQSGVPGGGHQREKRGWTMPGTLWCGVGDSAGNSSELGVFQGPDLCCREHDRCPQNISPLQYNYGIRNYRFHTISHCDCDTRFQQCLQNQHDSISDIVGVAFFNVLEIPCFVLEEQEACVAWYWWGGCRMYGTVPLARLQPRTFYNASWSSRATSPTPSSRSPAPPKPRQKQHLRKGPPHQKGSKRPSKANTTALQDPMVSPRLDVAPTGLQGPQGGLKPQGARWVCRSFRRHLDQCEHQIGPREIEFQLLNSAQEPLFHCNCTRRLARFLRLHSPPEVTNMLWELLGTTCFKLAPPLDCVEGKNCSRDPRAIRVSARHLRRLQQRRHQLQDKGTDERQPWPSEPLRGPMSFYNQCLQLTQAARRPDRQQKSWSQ
# sPLA2 confirm – human GIII-sPLA2 inhibition, confirmation; recombinant hGIII-sPLA2, BODIPY PC-A2 QFRET fluorescence; hit rate 34% among 2,000; inhibition, % at 12.2 µM; shares compounds with HGIII-sPLA2 inh;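 active = mean inhibition across triplicates above the hit cutoff set in the earlier primary screen, cut at about 19% in these data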;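 note: 0% = enzyme with DMSO and 100% = DMSO wells lacking enzyme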
# BODIPY interf – counter-screen for HGIII-sPLA2 inhibitors: 535nm fluorescence interference; shares compounds with HGIII-sPLA2 inh; BODIPY FL product fluorescence interference, QFRET; inhibition, % at 12.2 µM; hit rate 8.5% among 2,000; AID 743282;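 active = average inhibition above the solvent-only control mean plus 3 SD, cut at about 6% in these data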;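 note: 0% = DMSO with substrate plus product and 100% = DMSO with substrate alone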
# BODIPY interf DR – counter-screen for HGIII-sPLA2 inhibitors: 535nm fluorescence interference, dose response; BODIPY FL product fluorescence interference, cell-free; AID 743455; IC50, µM; 240 tested, under 10 active; shares compounds with HGIII-sPLA2 inh;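 active = IC50 at or below 10 µM; inactive = IC50 above 10 µM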
# * hit, by the source's call; nt = no result shown.
SMILES,MOR-DOR ag,HTR5A ag ctr,OPRM1-OPRD1 inv,m5-HT2A agonist,HTR5A inv ctr,HGIII-sPLA2 inh,sPLA2 confirm,BODIPY interf,others
CCCn1c(=O)c(C(=O)NNC(=O)c2ccccc2Cl)c(O)c2ccccc21,-1.4,-6.6,7.9,-2.9,16.0,21.3*,20.4*,0.8,
Clc1ccc(-c2nnc(SCc3cccc4ccccc34)n2Cc2ccco2)cc1,nt,nt,nt,nt,nt,-3.5,nt,nt,
S=C(Nc1ccccc1Oc1ccccc1)Nc1cccc(Cl)c1Cl,1.1,3.4,-5.5,-2.0,-8.9,21.6*,30.1*,6.7*,
CC1=C(C(=O)N(C)C)CC(CC(=O)NCc2cccc3ccccc23)C(=O)N1CCCN1CCCC1=O (stereo not given),nt,nt,nt,3.7,nt,21.2*,-2.8,-7.0,
CCCCOC(=O)CCN1C(=O)/C(=C2\SC(=S)N(CCC(=O)OCCCC)C2=O)SC1=S,-2.4,0.9,12.3,3.5,-19.0,21.6*,-6.5,-2.3,
CC(C)(C)NC(=S)N1CCC2CC1c1cc(-c3ccc4c(c3)OCO4)ccc12 (stereo not given),nt,nt,nt,-0.2,nt,21.8*,4.9,-18.2,
CC1SC(C)C(=O)N(CC(=O)NC2CCCCC2)C1=O (stereo not given),-3.5,-2.9,16.1,-1.6,10.9,-0.6,nt,nt,
CC(=O)Nc1cccc(C(C)C2=CCCCC2)c1 (stereo not given),nt,nt,nt,nt,nt,-1.9,nt,nt,
CCCCCCC[C@H](N)[C@H](O)C(=O)N(C)[C@@H](CCS(C)=O)C(=O)N[C@@H](Cc1ccc(O)cc1)C(=O)O (stereo not given in full),nt,nt,nt,nt,nt,4.9,nt,nt,
O=C1NC(c2ccccc2)=C(c2ccc3ccccc3n2)C(c2ccccc2)N1 (stereo not given),0.2,-0.9,-1.7,0.5,2.5,-1.5,nt,nt,
COc1ccc(C(=O)NNC(=S)NC(=O)C(C)(C)C)cc1,-5.6,0.6,28.1,-4.0,-1.7,22.8*,19.4*,-9.5,
O=C(N/N=C/c1c(O)ccc2ccccc12)c1ccc(CO)nc1,0.3,-2.7,-1.7,0.1,9.9,25.2*,12.3,-5.7,
CC(C)(C)OC(=O)NCc1cc(F)ccc1/C=C/S(=O)(=O)NCc1ccc(F)cc1,nt,nt,nt,nt,nt,-13.8,nt,nt,
COc1ccc(N)c2c1C(=O)c1ccccc1C2=O,-2.7,-1.7,14.6,-0.7,7.9,32.9*,37.4*,13.7*,
O=C(NC(=S)NNC(=O)c1cc2ccccc2cc1O)c1ccco1,-2.6,-1.9,13.5,6.2,-1.1,21.0*,27.9*,1.8,BODIPY interf DR=>122
CCCS(=O)(=O)NC(=O)C1(C)CCCN(C(=O)c2ccccc2F)C1 (stereo not given),nt,nt,nt,3.3,nt,7.4,nt,nt,
C[C@H]1CN([C@@H](C)CO)C(=O)c2c(c3ccccc3n2C)-c2ccccc2CO[C@H]1CN(C)Cc1cccc(F)c1,nt,nt,nt,4.8,nt,-12.3,nt,nt,
CC(C)c1ccc(NC(=O)Nc2nc(C(N)CCc3ccccc3)cs2)cc1 (stereo not given),nt,nt,nt,11.3,nt,21.4*,17.0,-10.3,
COC(=O)[C@]12C[C@H](CC(=O)NCCCN3CCCC3=O)C(=O)N(Cc3ccc(Cl)cc3Cl)C1=C[C@H](COCc1ccccc1)O[C@@H]2C,nt,nt,nt,nt,nt,-14.9,nt,nt,
COc1cc(C(=O)NNC(=S)NC(=O)c2ccc3c(c2)OCO3)cc(OC)c1OC,nt,nt,nt,1.0,nt,24.3*,37.0*,-16.1,BODIPY interf DR=>122
O=C(c1c(F)cccc1F)N1CCC(Oc2cccnc2)CC1,nt,nt,nt,nt,nt,3.0,nt,nt,
CCCCNc1nc2c(S(=O)(=O)c3ccccc3)nnn2c2ccccc12,0.5,-0.5,-2.9,0.0,-29.4,19.5*,4.0,-6.2,
COCCN1C[C@@H](CO)O[C@@H](n2cnc3c(N4CCCC4)ncnc32)C1,nt,nt,nt,0.2,nt,20.5*,1.1,-2.1,
COC(=O)[C@]12C[C@H](CC(=O)NCc3cccc(C(F)(F)F)c3)C(=O)N(Cc3cccc4ccccc34)C1=C[C@H](C1CCCC1)O[C@@H]2C,nt,nt,nt,nt,nt,-1.5,nt,nt,
COc1cc(NC(=O)c2ccccc2)c(C)cc1NC(=O)CSc1nnc(-c2ccccc2F)n1-c1ccc(C)cc1,nt,nt,nt,nt,nt,-18.1,nt,nt,
CCN(CC)c1ccc(C(NC(=O)C(C)C)c2ccc3cccnc3c2O)cc1 (stereo not given),nt,nt,nt,-6.4,nt,36.1*,22.6*,-2.0,
O=C(O)c1ccc(N2C(=O)CC(N3CCN(c4cccc(C(F)(F)F)c4)CC3)C2=O)cc1 (stereo not given),-1.6,2.7,8.3,9.8,-27.1,21.2*,1.9,-1.7,
